Not all results are given here.
aSyn 5UTR act = Activators via SNCA 5'UTR binding, MLPCN; 7.1% of 300,000 active; alpha-synuclein 5'UTR reporter, activators screen; activity score, % (tested at 7.5 µM), hits read low; in the data active = activity score below about -60%
* marks the source's active call; other numbers are inactive results.

SMILES	aSyn 5UTR act
Cc1ccc(C)c(NC(=O)c2ccccc2O)c1	-96*
COc1ccc2sc(NCc3ccccc3)nc2c1	-112*
Cc1ccc(-c2nnc(CSc3nnc(C)s3)o2)cc1	-79*
Cc1c(C(=O)NC2=NCCS2)oc2ccccc12	-62*
Cn1c(SCc2ccc(F)cc2)nnc1-c1cnccn1	-85*
N#C/C(=N/Nc1ccc(OC(F)(F)F)cc1)C(N)=S	-71*
CCn1c(C)nc2cc(C(=O)NNC(=S)Nc3ccccc3OC)ccc21	-74*
CCOc1ccccc1OCC(=O)N/N=C(\C)Cc1ccc(OC)cc1	87
CC(C)(C)S(=O)(=O)c1cnc(-c2ccc(Cl)cc2)nc1N	-114*
Cc1nc(-c2ccc3c(c2)OCCCO3)cs1	-100*
Cc1cccc(NC(=O)c2cc(-c3c(C)cc(C)cc3O)n[nH]2)c1	-123*
Cn1c(SCc2c(F)cccc2Cl)nnc1-c1cccs1	-83*
O=C(NC1=NCCS1)c1ccc(C(F)(F)F)cc1	-123*
Cc1ccc(C(=O)O/N=C(\N)Cc2ccc([N+](=O)[O-])cc2)c(Cl)c1	-73*
Cc1nnc(N/N=C/c2cccc(OCc3ccc(Cl)c(Cl)c3)c2)n1N	-83*
O=C(c1cccs1)N1CCN(c2ncc(C(F)(F)F)cc2Cl)CC1	-71*
C=CCN(C(=O)c1oc2c(Cl)cc(C)cc2c1C)C1CCS(=O)(=O)C1 (stereo not given)	-71*
O=C(Nc1cccc(-c2ccc(N3CCOCC3)nn2)c1)c1ccc(Cl)cc1	-86*
c1ccc(CSc2nnc(NC3=NCCCCC3)s2)cc1	-89*
CCCCc1ccc(NC(=O)OC)cc1	-79*
COc1cccc(C(=O)Nc2ccc(N(C)C)cc2)c1OC	-214*
O=C(/C=C/c1cccc(Cl)c1)Nc1ccncc1	-112*
O=[N+]([O-])c1cccc(/C=N/N2CCN(Cc3ccccc3)CC2)c1	-115*
C/C(=N\NC(=O)c1ccccc1O)c1ccc(NC(=O)Cc2ccccc2)cc1	-71*
CC(=O)/C=C(\C)Nc1c(C)n(C)n(-c2ccccc2)c1=O	-82*
SMILES	aSyn 5UTR act
C/C(=N\OC(=O)NC(C)C)c1sc(-c2ccc(Cl)cc2)nc1C	-154*
Fc1cccc(/C=N/Nc2ncnc3nc[nH]c23)c1	-93*
O=C(/C=C/c1ccccc1)c1c[nH]c2ccccc12	-98*
COc1ccc(-n2nc3cc(C)c(NC(=S)NC(=O)c4ccccc4C)cc3n2)cc1	-173*
COc1ccccc1N1CCN(/N=C/c2cccc(O)c2)CC1	-111*
Cc1ccc(OCC(=O)O/N=C(\N)c2ccncc2)cc1C	-129*
O=C(Nc1cccc(Cl)c1)c1ccc(Cn2cc(Cl)cn2)cc1	-70*
O=C1/C(=C\Nc2ccc(OC(F)(F)F)cc2)CCN1c1ncccn1	-201*
CCC(=O)Nc1ccc(C(=O)Nc2cccc(C)n2)cc1	-169*
CN(C)c1cccc(C(=O)NC2CCCCCC2)c1	-118*
COc1ccc(-n2nc3cc(C)c(NC(=O)CC(C)C)cc3n2)cc1	-123*
Cc1cccc(NC(=O)c2cnc3sccn3c2=O)n1	-116*
O=C(Nc1cccnc1)c1cc2cc(Br)ccc2o1	-116*
Brc1ccc(-c2csc(N3CCOCC3)n2)cc1	-132*
COc1cc(OC)cc(-c2nc(-c3cccs3)no2)c1	-139*
COc1ccc(-c2c(C)nc3c(-c4ccccn4)cnn3c2N)cc1	-181*
Cc1ccc2nc(CSc3nc(C)cc(C)c3C#N)[nH]c2c1	-70*
CC1CCCN(C(=O)CSc2cnc3ccccc3n2)C1 (stereo not given)	-154*
COc1ccc(SCC(=O)c2cc(C)c(OC(=S)N(C)C)c(C)c2)cc1	-82*
O=C(NC1CCCCC1)Oc1cc2oc(=O)sc2cc1Br	54
CCn1c(O)c(C=Nc2ccccc2)sc1=O	-101*
COc1ccc2c(c1)O/C(=C\c1sccc1C)C2=O	-198*
CCN(CC)c1ccc(N=Cc2c(C)[nH]c3ccccc23)cc1	63
CN(C)S(=O)(=O)Oc1cccc(C(=O)Nc2ccc(Cl)cc2)c1	-129*
Cc1csc2ncc(C(=O)Nc3cccc(C(F)(F)F)c3)c(=O)n12	-128*
SMILES	aSyn 5UTR act
CCOc1ccc(-c2nnc(-c3ccco3)o2)cc1OCC	-76*
CCc1ccc2[nH]c(=O)c(CN(Cc3nnnn3C3CCCC3)C3CCCCC3)cc2c1	-70*
Cc1ccc(NC(=O)c2ccc3c(c2)OCCO3)cc1C	74
COC(=O)c1ccc(CO/N=C2\CCCc3nonc32)cc1	-122*
CC(=O)Nc1ccc2nc(-c3cccn3C)[nH]c2c1	-88*
O=C(Cc1cccs1)Nc1cccc(-c2nc3cc4ccccc4cc3[nH]2)c1	-92*
COc1cc(/C=N/OCC(=O)NC2CCCCC2C)ccc1OCc1ccc(Cl)cc1 (stereo not given)	-98*
CCc1ccc(-c2cn(C3CCCCC3)c(=S)[nH]2)cc1	-127*
Cc1ccc(O)c(-c2cc(-c3ccc(F)cc3)no2)c1	-109*
O=C(c1cccs1)c1no[n+]([O-])c1C(=O)c1cccs1	63
CCc1ccccc1NC(=O)c1cc(-c2cccs2)on1	-125*
Cc1nc2oc(C(=O)c3ccccc3)c(N)c2c2c1COC(C)(C)C2	-83*
COc1ccc(C(=O)/C=C/Nc2cc(C)on2)c(OC)c1	-72*
O=C(Nc1cccc(-c2ccc(N3CCOCC3)nn2)c1)c1ccc(F)cc1F	-73*
COC(=O)CSc1nc(-c2ccccc2)cc(-c2ccco2)c1C#N	-64*
Cc1ccc2nc(-c3cc(-c4ccccc4)no3)cn2c1	86
Cc1ccc(C(=O)N/N=C/c2c(O)ccc3ccccc23)cn1	62
CC(C)COCc1ccc(O)c2ncccc12	96
COc1ccc(/C=C/c2ccc3ccccc3[n+]2C)cc1OC	-124*
CC(/C=N/NC(=O)Cc1cccn1C)=C\c1ccco1	-69*
c1ccc(-c2nnc(-c3ccncc3)o2)cc1	-89*
O=C(Nc1cccc(F)c1)c1ccc2c(c1)OCCO2	-111*
CCCCCCCCC/C(=N\O)c1ccccn1	-75*
O=C1/C(=C/c2cccnc2)Oc2cc(OS(=O)(=O)c3ccccc3)ccc21	-82*
Cc1ccc(SCc2nc(-c3ccccn3)no2)cc1	-106*
SMILES	aSyn 5UTR act
Fc1ccc(-c2csc(N3CCSCC3)n2)cc1	-63*
O=C(N/N=C/c1ccc([N+](=O)[O-])o1)c1ccc2c(c1)OCO2	94
O=C(Nc1ccc(Cn2cccn2)cc1)c1ccc(COc2ccccc2Br)cc1	-107*
CCCc1ccc(C(=O)/C=C/N(C)C)cc1	-126*
COc1cc(/C=c2\sc3n(c2=O)CCCN=3)ccc1O	-102*
CCCCC(=O)Nc1cc2nn(-c3ccc(OC)cc3)nc2cc1C	-67*
Cc1ccccc1C(=O)N1CCN(c2ccc(NC(=O)c3ccc4c(c3)OCO4)cc2)CC1	48
Nc1nc(F)nc2c1ncn2[C@@H]1O[C@H](CO)[C@@H](O)[C@H]1O	122
Oc1ccc(CNc2ccc(F)cc2)c2cccnc12	76
CCN1CCN(C(=O)c2ccc3c(=O)n(CCc4ccccc4)c(=O)[nH]c3c2)CC1	-72*
COc1ccc(-c2csc(NCc3ccco3)n2)cc1	-160*
CC(C)C(=O)Nc1ccc(NC(=O)c2cc3ccccc3o2)cc1	-90*
Cc1nc2ccc(NC(=O)Cc3cccs3)cc2s1	-148*
O=S(=O)(c1ccc(F)cc1)c1snnc1-c1ccccc1	-76*
